# Source: PubChem (National Center for Advancing Translational Sciences (NCATS))
# Shown is part of a subset that was picked to be rich in hits.
# Shiga inhibitor: inhibitors of Shiga toxin in Vero cells | Vero cells, Shiga toxin protein synthesis inhibition reporter | inhibition, % at 38.7 µM | 290,000 compounds, 9.2% hits | AID 2315; in the data active = inhibition mostly above about 28%, no sharp cut-off; inactive = mostly below about 43%; note: 0% is about no effect
# AMA1 RON2 block: inhibitors of Plasmodium falciparum AMA1-RON2 interaction; 360,000 compounds, 0.2% hits; Potency, µM (doses to about 58.2 µM), without a hit: at the highest dose activity change, negative = inhibition, usual class: inhibitors; AlphaScreen AMA1-biotinylated RON2 peptide binding; AID 720542; active = well fitted inhibition curve with a large enough effect; inconclusive = small, poorly fitted or top-dose-only effect; inactive = no such curve, though single readings can be large or run the other way;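 note: potency is the fitted concentration of half-maximal effect; 0% = vehicle wells and -100% = peptide control; nearly all actives have a fitted effect of over 45% in size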
#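 AMA1 (3D7) with his tag at 25 nM final met compounds first, then biotinylated RON2 peptide at 25 nM; detection used donor plus acceptor beads, 10 µg/mL apiece, read by AlphaScreen after 30 min at room temperature.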
# Lassa entry inh: inhibitors of Lassa virus binding or cell entry; Lassa virus pseudotype entry inhibition, cell reporter; Potency, µM (titrated, usually from 37.9 µM), for the others: at the highest dose activity change, negative = inhibition, hits mostly inhibitors; 300,000 compounds, 1.2% hits; AID 540256; calls by dose curve; tested in HEK293 cells; note: potency is the fitted concentration of half-maximal effect; % is set by controls: 0 for no effect and ±100 for the full control effect; nearly all actives have a fitted effect of over 50% in size
# Marburg entry inh: blocks Marburg virus binding to or entry into cells; Marburg virus pseudotyped entry inhibition, cell reporter; Potency, µM (titrated, usually from 37.8 µM), for the others: at the highest dose activity change, negative = inhibition, usual class: inhibitors; 300,000 compounds, 1.8% hits; calls by dose curve; tested in HEK293 cells; note: potency is the fitted concentration of half-maximal effect; % is set by controls: 0 for no effect and ±100 for the full control effect
# Cycloheximide cs: affects cycloheximide protein synthesis inhibition readout, counter-screen | cell reporter, cycloheximide protein synthesis inhibition counterscreen | max response, % | 300,000 compounds, 12% hits; in the data active = max response mostly above about 13%, no sharp cut-off; inactive = mostly below about 14%; note: read at 38.3 µM for the half of the compounds with a filed dose; 0% is about no effect
# Starred values were filed as active, the others as inactive; ? = inconclusive; · = no result given; [ ] = dose if it differs, or a comment.
SMILES,Shiga inhibitor,AMA1 RON2 block,Lassa entry inh,Marburg entry inh,Cycloheximide cs
O=C(COC(=O)c1cnccn1)NCc1ccccc1Cl,·,10.1%,·,·,·
Cc1ccc(O)c(NC(=O)CCC2CCCCC2)c1,138.1*,1.5%,-13.4%,0.2%,34.5*
[S-]C(=Nc1ccc(Cl)cc1)N[n+]1ccccc1,36.6*,-10.0%,3.3%,?,29.6*
O=[N+]([O-])c1ccc(Sc2ccccc2)nc1,10.2,-24.6%,4.8%,-2.6%,-2.2
CCOc1ccc(NC(=O)c2cc(-c3ccc(C)c(F)c3)on2)c([N+](=O)[O-])c1,·,·,-3.2%[46.1 µM],?,·
O=C(c1cccc(S(=O)(=O)NCc2ccccc2)c1)N1CCN(c2ccccc2Cl)CC1,·,-0.5%,·,4.7%,·
CCC1CSC(Nc2ccc(C(=O)/C=C/c3ccc(OC)c(OC)c3)cc2)=N1 (stereo not given),27.7*,3.7%,23.1µM*,?,14.3
Cn1ccnc1SCC(=O)Nc1ccc2c(c1)OC(F)(F)O2,22.2,·,·,·,14.8*
COC(=O)/C=C1\NCCNC1=O,-7.6,3.9%,5.8%,3.4%,-1.5
C[C@@H]1COC(=O)[C@@H](CC(=O)OC(C)(C)C)C/C=C\C[C@@H](CC(=O)NCCO)C(=O)N1,·,1.5%,·,·,·
Cc1cccc(NC(=O)CCCCCn2c(=O)[nH]c3ccsc3c2=O)c1,·,·,5.1%[46.1 µM],?,·
Cc1cc(C(=O)Nc2nc3c(s2)CCCC3)no1,22.0,-9.8%,?,?,16.7*
CC(=O)N1CCN(c2ccc(NC(=O)c3ccc4ccccc4c3)cc2)CC1,6.6,-0.1%,?,8.5%[46.1 µM],25.8*
CCOc1ccc(NC(=O)c2ccco2)c([N+](=O)[O-])c1,39.9*,0.8%,?,?,66.4*
O=C(c1cc2c(s1)CCCC2)N1CCN(C(=O)C2CCCO2)CC1 (stereo not given),14.2,-2.3%,-5.2%,2.1%,12.3
BrC(=C\c1ccccc1)/C=N/Nc1nc2ccccc2[nH]1,104.4*,7.0%,?,?,75.3*
C#CCNC(=O)C[C@@H]1C[C@@]2(C(=O)OC)CCCCC=C2N(CCCCCCCC)C1=O,·,-1.1%,·,·,·
O=S(=O)(O)c1cc(O)ccc1O,·,-10.4%,·,·,·
COc1ccc(OCc2cc(C(=O)NCCN3CCCC(O)C3)no2)c(Cl)c1 (stereo not given),4.4,-2.8%,22.9%[46.1 µM],-29.1%[46.1 µM],2.0
O=C(CSc1nnc(-c2ccccc2O)o1)N1CCCCC1,41.6*,65.8%,?,?,28.3*
O=C(NC1CCCCCC1)c1cccs1,67.8*,-0.4%,17.6%,26.5%,37.6*
Cc1c(/C(O)=C2/C(=O)C(=O)N(CCN3CCOCC3)C2c2cccs2)cnn1-c1ccccc1 (stereo not given),85.9*,0.0%,-0.8%,?,39.9*
CCN(C(=O)C1CCN(S(=O)(=O)c2c(C)noc2/C=C/c2ccc(C)cc2)CC1)c1cccc(C)c1,·,·,-27.0%[46.1 µM],·,·
Cc1ccc(NC(=O)c2cc(-n3cnnc3)ccc2Cl)cc1,-0.9,22.7%,10.0%,14.0%,-1.9
O=C(c1ccc(CSc2nc3ccncc3[nH]2)cc1)N1CCCCCC1,38.9,0.0%,·,·,17.8*
SMILES,Shiga inhibitor,AMA1 RON2 block,Lassa entry inh,Marburg entry inh,Cycloheximide cs
COc1ccc2[nH]c(=O)c(C(c3nnnn3C3CCCC3)N(C)C3CCCCC3)cc2c1 (stereo not given),14.2,48.3%,1.6%,5.17µM*,-2.5
O=c1c(-c2ccc3c(c2)OCCO3)coc2cc(O)cc(O)c12,72.7*,2.1%,-21.1%,-24.5%,37.5*
Cc1ccc(S(=O)(=O)NC(=O)NC(C)c2ccc(F)cc2)cc1 (stereo not given),12.0,-5.4%,9.8%[46.1 µM],9.5%[46.1 µM],-2.2
Cn1cc(CN2CCC[C@H]2CO)c(-c2cccc(Cl)c2)n1,-10.0,-0.1%,·,·,26.8*
CC(=O)NNc1nc(-c2ccc(NC(C)=O)cc2)cs1,10.6,68.4%,11.7%,25.1%,2.7
O=C(Nc1nc2ccccc2[nH]1)c1cccc(F)c1,58.0*,23.9%,?,?,23.9*
CCOC(=O)CC(NC(=O)CCc1c(C)nc2c(c(C)nn2-c2ccc(C)c(C)c2)c1C)c1ccc(C)cc1 (stereo not given),·,·,29.1%[46.1 µM],-18.8%[46.1 µM],·
CN(C)CCNc1ncnc2c1sc1nc(N3CCCC3)c3c(c12)CC(C)(C)OC3,-9.8,-17.3%,?,7.94µM*,0.4
O=C(Nc1cnccn1)Nc1ccccc1F,19.9,-0.4%,?,0.9%[46.1 µM],13.2
O=C(NCc1nc2ccccc2[nH]1)c1ccc([N+](=O)[O-])cc1,-5.2,-3.2%,·,·,-3.9
N#Cc1cc([N+](=O)[O-])ccc1NC(=O)COC(=O)CC1CCCC1,-3.6,14.2%,·,·,1.2
Cc1cc(C(=O)C(C)OC(=O)c2cnccn2)c(C)n1-c1ccccc1 (stereo not given),·,-0.1%,4.8%[46.1 µM],17.3%,·
Cc1ccccc1OCc1nc2ccc(S(=O)(=O)N3CCOCC3)cc2[nH]1,-16.1,21.0%,-13.9%,-6.9%,-5.1
